For 16 compounds, Potency results are on record in PubChem BioAssay AID1224861 (National Center for Advancing Translational Sciences (NCATS), 2016).

Records with an inconclusive call do not appear. A call without a number means that no potency is given here. Calls of active or inactive are those of the source. Calls come from the whole dose curve; as a rule, active = well fitted cell-killing curve with a large enough effect; inconclusive = small, poorly fitted or top-dose-only effect, or effect the other way; inactive = flat fitted curve, though single readings scatter.

The assay in a line: Compound cytotoxicity measured by an ATP content assay as a counter-screen for lead compounds in human astrocytes. The following applies: human astrocytes viability, ATP luminescence; series mostly up to 46.1 µM. The method in brief: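 Cytotoxicity expressed as percent inhibition of cell viability from ATP-dependent luminescence, read after 10 min at room temperature with 1:1 kit reagent. Compound exposure times matched the primary screens, e.g. 6, 24 or 72 h, in cultured human astrocytes.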
With `O=C(O)[C@H](CC(=O)N1C[C@@H]2CCCC[C@H]2C1)Cc1ccccc1`, the Potency entry is “inactive”.
For `CCC(C(=O)O)c1ccc(N2Cc3ccccc3C2=O)cc1` (stereo unspecified), the Potency entry was “inactive”.
With `N[C@H](CSC(c1ccccc1)(c1ccccc1)c1ccccc1)C(=O)O`, the Potency entry was “inactive”.
With `Cc1cc(O)c2ccccc2c1O`, the Potency was 8.69 µM (active).
As to `Cc1[nH]c(C=C2C(=O)Nc3ccccc32)c(C)c1CCC(=O)O`, the Potency entry was “inactive”.
In the case of `CCCCCNC(=O)N1CCC(CN(Cc2ccc(Cl)cc2)Cc2ccc([N+](=O)[O-])s2)C1` (stereo unspecified), the Potency entry is “inactive”.
Regarding `Oc1ccc(/C=C/c2cc(O)cc(O)c2)cc1`, the Potency was 10.9 µM (active).
Regarding `COc1ccc2nc(NC(=O)Nc3ccccc3)sc2c1`, the Potency is 19.5 µM (active).
The result for `CC(C)(C)OC(=O)CN(Cc1ccc(Cl)cc1)Cc1ccc([N+](=O)[O-])s1` reads “inactive”; that for `CC(O)=C(C#N)C(=O)Nc1ccc(C(F)(F)F)cc1`, 6.9 µM (active); that for `Cc1c(N)c(=O)n(-c2ccccc2)n1C`, “inactive”.
With `O=c1cc(-c2ccccc2)oc2cc(O)c(O)c(O)c12`, the Potency result is “inactive”.
`Cc1ccc(C(=O)c2ccc(CC(=O)O)n2C)cc1`: the Potency result was “inactive”.
For `CN(C)c1cc(NC(=O)CNC(C)(C)C)c(O)c2c1C[C@@H]1C[C@H]3[C@H](N(C)C)C(=O)C(C(N)=O)=C(O)[C@@]3(O)C(=O)C1=C2O`, the Potency entry is “inactive”.
In the case of `COCCn1c2c([n+](Cc3cnccn3)c1C)C(=O)c1ccccc1C2=O`, the Potency is 0.138 µM (active).
`CC[C@]1(O)C[C@H]2CN(CCc3c([nH]c4ccccc34)[C@@](C(=O)OC)(c3cc4c(cc3OC)N(C=O)[C@H]3[C@@](O)(C(=O)OC)[C@H](OC(C)=O)[C@]5(CC)C=CCN6CC[C@]43[C@@H]65)C2)C1`: the Potency entry is “inactive”.
